Bioassay records deposited in PubChem by Milwaukee Institute for Drug Discovery.
Shown are actives, neighbours in structure and some others; about 7.6% of the full set was active somewhere.
Cy5 interf NS3h = enhances or quenches Cy5 fluorescence in NS3h assay. AID 720488. Cy5-dT15 DNA with NS3h, fluorescence interference; actives lie on both sides; signal over control mean, under 1 quenches. fluorescence interference ratio at 100 µM. 6% of 16,000 active;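 active = compound fluorescence over control fluorescence at most 0.8, a quencher, or at least a set upper limit, an enhancer; inactive = ratio between 0.8 and the set upper limit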
HCV NS3h FP = blocks HCV NS3 helicase binding to DNA; NS3h Cy5-dT15 DNA binding, fluorescence polarization; inhibition, % at 100 µM; 1.6% of 16,000 active;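 active = inhibition above the average over every tested compound plus 3 SD, cut at about 40% in these data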
The depositor's hits bear a star.

SMILES	Cy5 interf NS3h	HCV NS3h FP
COCCN1C(=O)/C(=C/c2ccc3c(c2)OCO3)SC1=S	1	20
CC1CC(O)N(c2ccccc2)C(=S)N1 (stereo not given)	0.77*	17
COCCNC(=O)C(=O)Nc1ccccc1	1	5
COc1c(Cl)ccc(Cl)c1C(=O)Nc1c(C)cccc1C(C)C	1.1	5
O=C(Nc1ccc(S(=O)(=O)N2CCCCC2)cc1)c1ccc(F)cc1	0.91	9
COC(=O)c1cccc(N2C(=O)c3ccc(C(=O)c4cccc([N+](=O)[O-])c4)cc3C2=O)c1	0.93	14
CCOC(=O)C1=C(C)N=c2s/c(=C\c3ccc([N+](=O)[O-])o3)c(=O)n2C1c1cccs1 (stereo not given)	1	8
Cc1ccc(CN2CCN(/N=C\c3ccc(C)s3)CC2)cc1	1	9
COc1ccc(-n2nc3cc(C)c(NC(=O)C(c4ccccc4)c4ccccc4)cc3n2)cc1	1.1	5
CCCC1=NN(C(=O)c2ccccc2Cl)C(O)(C(F)(F)F)C1 (stereo not given)	0.95	5
O=C(CCN1C(=O)c2ccccc2C1=O)Nc1ccccc1C(=O)N1CCOCC1	0.98	9
COc1ccc(NC(=O)/C(=C/c2ccccc2Cl)NC(=O)c2ccc(C)cc2)cc1	1.2	-1
O=C(O)c1cnn2c1NC(c1ccc(Br)cc1)CC2C(F)(F)F (stereo not given)	0.79*	-12
COC(=O)c1cc(C(=O)Nc2nc3ccccc3s2)cc([N+](=O)[O-])c1	0.53*	-6
N/C(=N/OC(=O)c1ccccc1F)c1ccc(Cl)cc1	1.1	-5
CN(c1ccccc1)c1ccc(C=C2C(=O)NC(=O)NC2=O)cc1	1.1	46*
CCN1C(=O)/C(=C\c2cccc(C)c2)SC1=S	0.94	-2
Cc1ccc(C)c(NC(=O)c2ccc([N+](=O)[O-])cc2)c1	0.69*	8
COc1cc(/C=C2/SC(=S)NC2=O)cc(Cl)c1O	0.98	19
Nc1nnnn1/N=C\c1ccc(C=O)cc1	0.71*	-9
O=C(COc1ccccc1[N+](=O)[O-])Nc1ccc2oc(-c3ccccc3F)nc2c1	0.99	-2
O=C1Nc2ccccc2/C1=N/N=C\c1ccccc1[N+](=O)[O-]	0.59*	33
O=C(CSc1nnc(-c2ccc(Br)cc2)o1)NCc1ccccc1	1	9
CC(C)C(=O)Nc1ccc(N2CCOCC2)cc1	1	-2
CCOC1=NC(C(F)(F)F)(C(F)(F)F)N=C(N=C(SC)SC)O1	1	6
SMILES	Cy5 interf NS3h	HCV NS3h FP
O=C(Nc1ccc(S(=O)(=O)N2CCCCCC2)cc1)C(F)(F)F	0.77*	14
CC12CC3CC(C)(C1)CC(CNC(=O)COc1ccccc1)(C3)C2	0.7*	18
Cc1ccc(N(CC(=O)Nc2c(C)n(C)n(-c3ccccc3)c2=O)S(C)(=O)=O)cc1	1.1	6
O=C1NN(c2ccccc2)C(=O)/C1=C/c1cccc2ccccc12	1	19
Cc1cc(Cl)ccc1OC(=O)/C=C/c1cccc([N+](=O)[O-])c1	1.1	6
O=C1NC(=O)N(c2ccccc2)C(=O)/C1=C\c1ccccc1OCc1ccccc1F	1	22
CN(C)c1ccc(/C=C2/C(=O)NC(=O)N(CCCO)C2=O)cc1	0.94	19
CCOc1ccc(N(CC(=O)Nc2cccc(OC)c2)S(=O)(=O)c2ccc(SC)cc2)cc1	0.97	6
Cc1ccc(N=Cc2ccc(Br)s2)cc1[N+](=O)[O-]	0.96	11
COc1ccc(N(CC(=O)NCCc2ccccc2)S(C)(=O)=O)cc1	1.1	2
COC(=O)c1ccc(/C=C2\SC(=S)N(c3ccc(F)cc3)C2=O)cc1	1	0
O=C(Nc1nccs1)c1cccc(NC(=O)c2cccs2)c1	0.71*	32
Cc1ccc(S(=O)(=O)N=C2C=CC(=O)C(Br)=C2)cc1	0.94	28
COc1ccc(NC(=O)CSc2ncccn2)cc1	1.1	0
CCc1ccc(NC(=O)C(=O)NCC2CCCO2)cc1 (stereo not given)	0.75*	18
O=C(OCc1ccccc1)Sc1nnc(-c2ccc(Br)cc2)o1	0.78*	14
COc1ccc(N2C(=O)C=C(Nc3ccccc3)C2=O)cc1	0.87	15
CC1=C(C(=O)Nc2cccc(Cl)c2)C(c2ccc(Br)cc2)NC(=S)N1 (stereo not given)	0.97	15
Cc1cc2c(cn1)/C(=C\C=C\N(C)C)c1ccccc1-2	0.93	10
Cc1ccc(Nc2nc(Nc3cccc([N+](=O)[O-])c3)nc(SC(=S)N3CCOCC3)n2)cc1	0.45*	-60
C=CCOc1ccc(C=C2C(=O)NC(=S)NC2=O)cc1	1	24
Cc1ccc2[nH]c(C)c(CN3CCCC3)c(=O)c2c1	1.1	0
CC1=C(C(=O)OCCc2ccccc2)C(c2coc3ccccc3c2=O)C2=C(CC(C)(C)CC2=O)N1 (stereo not given)	1.1	0
Cc1cc(Nc2cc(Cl)cc(Cl)c2)n2ncnc2n1	0.91	-1
Cc1cc(NC(=O)c2ccccc2[N+](=O)[O-])ccc1-c1cc2ccccc2oc1=O	1	13
SMILES	Cy5 interf NS3h	HCV NS3h FP
Cc1cccc(N2C(=O)/C(=C/c3ccc4c(c3)OCO4)SC2=S)c1C	0.77*	14
Cc1ccc(S(=O)(=O)NCc2nnc(NC(=O)c3ccc(Br)cc3)s2)cc1	1.1	-10
CCCn1c(C(O)c2ccc(N(C)C)cc2)nc2ccccc21 (stereo not given)	0.92	5
Cc1ccc2nsnc2c1NC(=O)c1cc([N+](=O)[O-])ccc1Cl	0.96	8
COc1ccc(C2CC(C(F)(F)F)n3nc(C(=O)NCc4ccco4)c(Br)c3N2)cc1 (stereo not given)	1	16
COc1ccc2oc(C)c(C(C)=O)c2c1	0.74*	16
Cc1ccc(CN2CCN(S(C)(=O)=O)CC2)cc1	0.68*	8
O=C(Nc1ccc2nn(-c3ccccc3)nc2c1)c1ccc(Cl)c([N+](=O)[O-])c1	0.44*	-8
O=C(Nc1ccccc1C(=O)N1CCCC1)c1ccccc1	1.1	6
O=C(Nc1ccccc1)Nc1ncccn1	0.78*	12
O=c1c2c(nc3cc(-c4ccc(Br)cc4)[nH]n13)CCCC2	0.9	3
CCC(C)c1ccc(OCCOc2ccc(C=C3C(=O)NC(=S)NC3=O)cc2)cc1 (stereo not given)	0.92	46*
CC(=O)N=C1SC2CS(=O)(=O)CC2N1c1c(Cl)cccc1Cl (stereo not given)	1.3*	12
COc1ccc(C(OC(=O)NC(O)C(Cl)(Cl)Cl)P(=O)(OC(C)C)OC(C)C)cc1 (stereo not given)	0.93	3
CCOc1cc(C(=S)N2CCOCC2)cc(Br)c1O	0.72*	21
COc1ccc(CCNc2cc(N3CCN(C)CC3)ccc2[N+](=O)[O-])cc1OC	0.98	46*
O=C(Nc1ccncc1)Nc1ccccn1	1	5
O=C1C2C3C=CC(O3)C2C(=O)N1c1ccc([N+](=O)[O-])cc1 (stereo not given)	1.1	6
C=C(C)Cn1c(-c2ccc(OC)cc2)n[nH]c1=S	1	0
Cc1ccc(OCCOCCOc2ccc(Cl)cc2/C=C2/SC(=S)NC2=O)cc1	0.97	23
COc1ccc(N(CC(=O)Nc2ccc(C)c(C)c2)S(C)(=O)=O)cc1	1.2*	10
